Assay outcomes as filed in PubChem.
This is a sample that favours compounds with a hit; in the whole collection about 7.3% have one here.
HCV inhibitor: blocks hepatitis C virus. Huh7.5.1 HCVcc-Cre infection, luciferase reporter, 44 h. Potency, µM (doses to about 41.8 µM), for inactives: at the highest dose activity change, negative = inhibition, actives largely listed as inhibitors. 3.4% of 340,000 active. AID 651820; active = well fitted inhibition curve with a large enough effect; inconclusive = small, poorly fitted or top-dose-only effect, or another doubt; inactive = no such curve, though single readings can be large or run the other way; note: potency is the fitted concentration of half-maximal effect
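Compounds are dispensed onto cells plated 4 h earlier at 1,000 per well, with HCVcc-Cre virus (about 0.5 moi) added next. Following 44 h of culture, luminescent signal is measured for 15 sec after 15 min with substrate at room temperature.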
VACV Venus inh: inhibitors of vaccinia virus (Venus reporter). Potency, µM (highest dose often 36.5 µM), for inactives: top-dose activity change, negative = inhibition, actives largely listed as inhibitors. AID 720580. 0.46% of 330,000 active. Vaccinia virus Venus reporter expression, fluorescence; calls by dose curve; tested in A549 cells; note: potency is the fitted concentration of half-maximal effect; nearly all actives have a fitted effect of over 30% in size
HCMV antiviral: human cytomegalovirus inhibition. 4.5% of 410,000 active. HFF cells, HCMV-luciferase reporter, 72 h; stronger effect = lower value. activity change, negative = inhibition, % at 57.5 µM; in the data active = activity change below about -60%; inconclusive = no clear call, values can overlap the other calls; inactive = above about -39%
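Two compound doses tested in HFFs infected with HCMV-luciferase, MOI 1 PFU/cell, 72 h at 37C. Lysate luminescence read with OneGlo; data normalized against buffer-only and 10uM Salinomycin inhibitor controls.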
VACV mCherry inh: vaccinia inhibition (mCherry reporter); Vaccinia virus mCherry reporter infection, fluorescence; AID 720579; 0.63% of 310,000 active; Potency, µM (series often up to 36.5 µM), without a hit: at the top dose activity change, negative = inhibition, hits mostly inhibitors; calls by dose curve; tested in A549 cells; note: potency is the fitted concentration of half-maximal effect; nearly all actives have a fitted effect of over 35% in size
FMDV antiviral: antivirals against foot and mouth disease virus. Potency, µM (series often up to 57.9 µM), without a hit: top-dose activity change, negative = inhibition, most hits filed as inhibitors. 1.2% of 410,000 active. FMDV antiviral cell-based qHTS; calls by dose curve; tested in HEK293T cells; note: read-out not given here; potency is the fitted concentration of half-maximal effect; nearly all actives have a fitted effect of over 45% in size
The depositor's hits bear a star; i = inactive; ? = inconclusive; . = no result given; [ ] = remark or other dose. % is set by controls: 0 for no effect and ±100 for the full control effect.

SMILES	HCV inhibitor	VACV Venus inh	HCMV antiviral	VACV mCherry inh	FMDV antiviral
CC1(C)CC(=O)C2=C(C1)NC1=C(C(=O)c3ccccc31)C2c1ccc(Cl)cc1 (stereo unspecified)	11.2µM*	?	-99.7*	?	0.0%
CCCN(CCC)c1nc(N)nc(C#N)n1	.	-6.1%	.	14.3%	.
O=C1C=C(NCc2ccccc2)CCC1	10.5%	-10.2%	-13.2	i	-19.3%
CCCCC1(Cc2cccc([N+](=O)[O-])c2)C(=O)N(c2ccccc2)N(c2ccccc2)C1=O	6.31µM*	-29.7%	-64.0*	-9.6%	?
COc1ccccc1N1CCN(C(=O)C(C)N(c2ccc(C)cc2)S(C)(=O)=O)CC1 (stereo unspecified)	-13.5%	-19.3%	-16.1	.	?
CN(C)c1ccc(C(=O)N/N=C/c2cc(Br)cc(Br)c2O)cc1	?	-36.0%	-90.1*	-38.6%	-15.4%
O=C(C1CCN(S(=O)(=O)c2ccc3ccccc3c2)CC1)N1CCN(c2ncccn2)CC1	?	-3.4%	-32.5	-5.1%	28.2µM*
Cc1noc(C)c1CSCC(=O)Oc1ccc(N(C)S(=O)(=O)c2ccccc2)cc1	17.1%	-2.3%	-5.7	-12.0%	-7.5%
O=C(Nc1cccc(/C=C/c2nc3ccccc3c(=O)[nH]2)c1)c1ccccc1Cl	5.01µM*	.	39.7	.	11.6%
COc1ccccc1Oc1cc(C#N)c(C#N)cc1-n1nnc2ccccc21	?	-22.5%	-91.8*	-24.7%	?
CCc1ccc(CNC(=O)CSCc2cnn(-c3ccccc3)c2-n2cccc2)cc1	.	7.6%	-5.5	6.9%	-20.1%
COC(=O)c1ccc2nc(-c3ccc(C)cc3)c(Cc3ccccc3)n2c1	.	.	44.5	.	.
COc1cc(C(=O)OC2CC[C@]3(C)C4CCC5[C@]6(O)CC(O)[C@]7(O)C(CN8CC(C)CCC8[C@]7(C)O)[C@]6(O)C[C@@]53O[C@]24O)cc(OC)c1OC (stereo partly specified)	.	-10.2%	.	-14.4%	-8.9%
Cc1ccccc1-n1c(SCC(=O)Nc2ccc3c(c2)OCO3)nnc1-c1ccccn1	22.4µM*	.	19.9	.	-7.1%
CCN(CC)CCNC(=O)c1ccc(NC(=O)C2CCN(c3ncnc4sc(C)c(C)c34)CC2)cc1	12.6µM*	.	-71.1*	.	?
O=S(=O)(Nc1ncccn1)c1ccc(NC(=S)Nc2ccc(Cl)cc2)cc1	-18.7%	.	-63.8*	.	7.1%
O=C(Nc1ccc(Cl)cc1)Nc1ccc(S(=O)(=O)Nc2ncccn2)cc1	14.4%	.	?	.	-3.0%
CN(C(=O)C(C)(C)C)c1ccc(OCC(=O)N2CCc3ccccc3C2)cc1	?	-3.4%	-81.7*	i	?
CN(c1ccccc1)S(=O)(=O)c1cccc(C(=O)NCc2ccccc2)c1	?	.	-38.5	.	1.5%
Cc1cc(OCCCn2c(CCNC(=O)C3CCCCC3)nc3ccccc32)ccc1Cl	.	-11.0%[7.34 µM]	-73.2*	-6.6%[7.34 µM]	-3.8%
COc1ccccc1NC(=O)N1CC(=O)Nc2sc3c(c2C1c1ccccc1)CCCC3 (stereo unspecified)	.	-18.3%	6.1	-21.2%	-7.9%
CCC(=O)N1CCc2cc(Br)cc(S(=O)(=O)NCCCN(C)Cc3ccccc3)c21	22.9%	-11.1%	-67.3*	i	1.9%
CCCN(CCC)C(=O)Cn1c(=O)n(Cc2ccc(C(=O)NCCc3ccc(Cl)cc3)cc2)c(=O)c2ccccc21	.	-15.0%	13.2	-6.7%	8.7%
CC(C)(C)c1ccc(C(=O)Nc2onc3c2CCCC3)cc1	.	-11.9%	-74.7*	-0.8%	-72.8%
COc1ccc(CNC(=O)COc2cc3c(c4oc(=O)cc(C)c24)CCC(C)(C)O3)cc1	7.08µM*	-14.8%	14.1	-8.0%	?
SMILES	HCV inhibitor	VACV Venus inh	HCMV antiviral	VACV mCherry inh	FMDV antiviral
COc1ccc(OCCOc2ccc(N(C)S(=O)(=O)c3ccccc3)cc2)cc1	11.2µM*	.	-3.8	.	?
Cc1cc(C=C2C(=O)c3ccccc3C2=O)c(C)n1-c1ccccc1	7.9%	.	-23.4	.	1.12µM*
CC(C)c1ccc(Nc2ncnc3c2c(-c2ccccc2)cn3-c2ccccc2)cc1	.	-2.1%	-14.6	-15.4%	-11.5%
O=C(c1cc(-c2ccc(Br)cc2)n[nH]1)N1CCN(S(=O)(=O)c2ccc(Cl)s2)CC1	.	-29.3%	?	?	-19.3%
CCOC(=O)c1cc(-c2ccc(OC)cc2)n(CCC(=O)NCCc2ccc(OCC)c(OCC)c2)c1C	.	-25.6%	15.6	?	?
O=c1c(S(=O)(=O)c2ccccc2)cn(Cc2cccc(F)c2)c2cc(N3CCOCC3)c(F)cc12	.	-20.3%	-70.8*	-9.2%	-15.0%
CC1(C)CC[C@]2(C(=O)O)CC[C@]3(C)C(=CC[C@@H]4[C@@]5(C)CC[C@H](O[C@@H]6O[C@H](C(=O)O)[C@@H](O)[C@H](O[C@@H]7OC[C@H](O)[C@H](O)[C@H]7O)[C@H]6O)C(C)(C)[C@@H]5CC[C@]43C)[C@@H]2C1	11.2µM*	7.94µM*	-100.4*	?	-66.2%
CC(C)c1c(C(=O)NCC(C)(C)N2CCOCC2)cnn1-c1nccc(-c2cccs2)n1	.	-13.7%	.	-25.7%	-1.3%
O=C(COc1ccccc1)NCc1nnc2c3ccccc3c(-c3ccccc3)nn12	0.3%	-12.7%	-63.0*	-9.3%	-13.2%
CN(C)S(=O)(=O)Oc1cccc(C(=O)Nc2ccc(Cl)cc2)c1	10µM*	.	-28.8	.	-29.1%
COc1cccc(NC(=O)N(C)C[C@H]2Oc3cc(C#Cc4ccncc4)ccc3S(=O)(=O)N([C@H](C)CO)C[C@H]2C)c1	.	?	-109.0*	?	90.8%
Cn1c(=O)c(-c2cccs2)nc2cnc(N3CCNCC3)nc21	.	.	.	.	-0.3%
Cc1ccc(NC(=O)Cn2ccn(-c3ccccc3)c(=O)c2=O)cc1	.	-13.4%	-30.4	-6.7%	-8.1%
CCc1ccccc1NC(=O)C1CCCN(S(=O)(=O)c2ccc3[nH]c(=O)ccc3c2)C1 (stereo unspecified)	.	-8.6%	-14.0	-14.1%	-5.0%
COc1c(Br)cc(Br)cc1/C=N/NC(=O)c1ccncc1	-6.4%	-8.8%	-25.6	2.4%	-22.5%
Cc1cccc(N2CCN(C(=O)c3oc(=O)c4ccccc4c3-c3ccccc3)CC2C)c1 (stereo unspecified)	.	-6.7%	-25.9	-14.0%	-19.7%
Cc1ccc2nc(SCC(=O)NC3CCCc4ccccc43)[nH]c2c1 (stereo unspecified)	11.2µM*	?	?	?	0.0%
Cc1ccc(NC(=S)N2CCC(c3nc4ccccc4s3)CC2)cc1C	-32.7%	-16.0%	-89.7*	-27.2%	.
C=CCc1c(C)nc(SC)nc1Nc1ccc(C)cc1	10µM*	-19.9%	?	-27.4%	-20.3%
Cc1ccc(C(C)C)c(OCC(=O)Nc2nc3c(s2)CCCC3)c1	.	8.0%	-82.4*	-13.4%	-3.4%
Cn1cnc([N+](=O)[O-])c1S(=O)(=O)c1cccc(Cl)c1	?	.	31.3	.	25.1µM*
O=C(c1ccc2c(Cl)c3c(nc2c1)CCCC3)N1CCN(c2cccc(Cl)c2)CC1	.	-19.5%	-12.8	-25.4%	?
COc1ccc(-c2n[nH]c(C)c2-c2ccc(Cl)cc2)c(O)c1OC	14.1µM*	.	?	.	31.6µM*
COc1ccccc1NC(=O)c1ccc(NC(=O)CSc2nncn2C)cc1	?	.	-0.3	.	-22.8%
